From PubChem BioAssay (Tox21)
Results filed as inconclusive are left out. A call without a number means that no potency is given here. Calls of active or inactive are those of the source. The call rests on the fitted dose curve; in most records, active means well fitted cell-killing curve with a large enough effect in the repeat runs; inconclusive means weak or mixed curves, or effect the other way; inactive means no such curve, though single readings can be large or run the other way.

Test: qHTS assay for small molecule activators of the heat shock response signaling pathway - cell viability counter screen (AID 743209); further: nearly all actives have a fitted effect of over 50% in size
Conditions: HSE-bla HeLa viability, CellTiter-Glo luminescence, 5 h; series mostly up to 62.6 µM; activity change, negative = cytotoxicity: at the top concentration
From the text: U.S. Tox21 Program National Center for Advancing Translational Sciences [NCATS] NIH Chemical Genomics Center [NCGC] U.S. Environmental Protection Agency [EPA] National Institutes of Environmental Health Sciences [NIEHS] National Toxicology Program [NTP] U.S. Food and Drug Administration [FDA] Tox21 Assay Overview: Various chemicals, environmental and physiological stress conditions may lead to the activation of heat shock response/ unfolded protein response (HSR/UPR). There are three heat shock transcription factors (HSFs) (HSF-1, -2, and -4) mediating transcriptional regulation of the human HSR. To identify the compounds that activate HSR signaling, HSE-bla HeLa cell line (Invitrogen, Carlsbad, CA, USA) containing a beta-lactamase reporter gene under the control of the heat shock response elements was used to screen Tox21 10K compound library. The cytotoxicity of the Tox21 compound library against the HSE-bla HeLa cell line was tested in parallel by measuring the cell viability using CellTiter-Glo assay (Promega, Madison, WI) in the same wells.
Tox21 Assay Protocol Summary: The CellSensor HSE-bla HeLa cells (Invitrogen, Carlsbad, CA, USA) were dispensed at 1500 cells/6uL/well into 1536-well black wall/clear bottom plates using a Multidrop combi (Thermo Fisher Scientific, Waltham, MA) dispenser. After the assay plates were incubated at 37 C and 5% CO2 overnight, 23 nL of compounds dissolved in DMSO, positive controls or DMSO only was transferred to the assay plate by a Pintool station (Kalypsys, San Diego, CA). The plates were incubated at 37 C for 5 h. After 1 uL of LiveBLAzerTM B/G FRET substrate was added using a Flying Reagent Dispenser (FRD, Beckman Coulter, Indianapolis, IN, USA), the plates were incubated at room temperature for 2.5 h, and fluorescence intensity was measured by an Envision plate reader (PerkinElmer, Shelton, CT). For cell viability readout that measures cytotoxicity, 3 ul/well of CellTiter-Glo reagent was added into the assay plates using a FRD. After 30 min incubation at room temperature, the luminescence intensity in the plates was measured using a ViewLux (PerkinElmer) plate reader.

| Structure (SMILES) | Potency | activity change, negative = cytotoxicity |
| --- | --- | --- |
| c1ccc2c(c1)[nH]c1ccccc12 | inactive | – |
| C=CN1CCCC1=O | inactive | – |
| C[C@]12CC[C@@H]3c4ccc(O)cc4CC[C@H]3[C@@H]1CC[C@H]2O | inactive | – |
| CN(C)C | inactive | – |
| O=[Se](O)O | inactive | – |
| Nc1ccc2c(O)cc(S(=O)(=O)O)cc2c1 | inactive | – |
| CCc1cccc2c3c([nH]c12)C(CC)(CC(=O)O)OCC3 (stereo not given) | inactive | – |
| CC(=O)[C@@]1(O)CC[C@H]2[C@@H]3C[C@H](C)C4=CC(=O)C=C[C@]4(C)[C@@]3(F)[C@@H](O)C[C@@]21C | inactive | – |
| CCOC(=O)C(C)Oc1ccc(Oc2cnc3cc(Cl)ccc3n2)cc1 (stereo not given) | inactive | – |
| Nc1cc([N+](=O)[O-])ccc1C(=O)O | inactive | – |
| COc1ccc(-c2coc3cc(O)cc(O)c3c2=O)cc1 | inactive | – |
| C/C=C/C(=O)N(CC)c1ccccc1C | inactive | – |
| C=C[C@H]1CN2CC[C@H]1C[C@H]2[C@H](O)c1ccnc2ccc(OC)cc12 | inactive | – |
| C1CN(SSN2CCOCC2)CCO1 | – | -6.23% (inactive) |
| Cc1ccc(S(=O)(=O)O)cc1C | inactive | – |
| [Na+] | inactive | – |
| CC(C)=CCO | inactive | – |
| CCCCCCCCCCCCCO | inactive | – |
| CC1(C)NC(=O)N(c2ccc([N+](=O)[O-])c(C(F)(F)F)c2)C1=O | inactive | – |
| CC1(C)C(C=C(Cl)Cl)C1C(=O)OCc1cccc(Oc2ccccc2)c1 (stereo not given) | inactive | – |

| Structure (SMILES) | Potency | activity change, negative = cytotoxicity |
| --- | --- | --- |
| ClC/C=C/CCl | – | 5.64% (inactive) |
| O=C(O)c1ccc(O)cc1 | inactive | – |
| FC(F)(F)C(Cl)Br (stereo not given) | inactive | – |
| O=C1OC2(c3ccccc31)c1cc(I)c(O)c(I)c1Oc1c2cc(I)c(O)c1I | inactive | – |
| Cc1ccc([N+](=O)[O-])c(C)c1 | inactive | – |
| C=CC(C)(O)CCC=C(C)C (stereo not given) | inactive | – |
| Cc1ccc2c(c1)C(=O)OC2=O | inactive | – |
| CC(=O)Nc1ccc2c(c1)Cc1cc(NC(C)=O)ccc1-2 | inactive | – |
| CCO[Si](CCCNC(N)=O)(OCC)OCC | inactive | – |
| C[C@]12CC[C@@H]3c4ccc(O)cc4CC[C@H]3[C@@H]1CC[C@@H]2O | inactive | – |
| IC(I)I | inactive | – |
| O=C1CCc2ccccc2O1 | inactive | – |
| NCCS(=O)(=O)O | inactive | – |
| Clc1ccc(Sc2cc(Cl)c(Cl)cc2Cl)cc1 | inactive | – |
| C=CCNCC=C | inactive | – |
| Nc1cc(Cl)c(N)c(Cl)c1 | inactive | – |
| COCCOCCOCCO | inactive | – |
| O=Cc1ccccc1C=O | – | 4.23% (inactive) |
| CC(=O)O[C@]1(C(C)=O)CC[C@H]2[C@@H]3C=C(Cl)C4=CC(=O)CC[C@]4(C)[C@H]3CC[C@@]21C | inactive | – |
| OC[C@@H](O)[C@@H](O[C@@H]1O[C@H](CO)[C@H](O)[C@H](O)[C@H]1O)[C@H](O)[C@@H](O)CO | inactive | – |
